Compound activity (PubChem)
Shown is part of a subset that was picked to be rich in hits.
nsP2pro inh: inhibitors of chikungunya virus nsP2 protease | 1.1% of 31,000 active | AID 1964107 | Potency, µM (highest dose often 24.9 µM), inactives show at the highest dose activity change, negative = inhibition, usual class: inhibitors | FRET peptide cleavage, nsP2pro, fluorescence 1 h | Q8JUX6; calls by dose curve; note: nearly all actives have a fitted effect of over 60% in size
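Recombinant nsP2pro (150 nM) was preincubated with compound 15 min at room temperature in 10 mM Tris-HCl pH 8.0, 0.01% Tween 20. Peptide 2 FRET substrate (2.5 uM) was then added and fluorescence read after 1 h. Seven-point series, up to 25 uM.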
An asterisk follows results filed as active; i = inactive; ! = not active in a repeat; [ ] = dose if it differs, or a comment. % is set by controls: 0 for no effect and ±100 for the full control effect; potency is the fitted concentration of half-maximal effect.

SMILES | nsP2pro inh
CCn1cc(/C=C(\NC(=O)c2ccc(OC)cc2)C(=O)NCCCn2ccnc2)c2ccccc21 | 30%
Cc1cccc2nc(-c3ccco3)c(Nc3ccc4c(c3)OCO4)n12 | 55%
Cc1c(P(=S)(c2ccccc2)c2ccccc2)c2ccccc2n1C(=O)Cc1ccccc1 | -11%
COc1ccc(NC(=O)CNS(=O)(=O)c2cccs2)c(OC)c1 | -16%
Cc1cccc(N2CCN(S(=O)(=O)c3ccc(F)c(C(=O)Nc4cccc(Cl)c4C)c3)CC2C)c1 (centres undefined) | -6%
Cc1cc(C)cc(NC(=O)CSc2nc3sc4c(c3c(=O)[nH]2)CCCC4)c1 | -21%
O=C(O)CC(=O)OC[C@H]1O[C@@H](Oc2ccc3c(c2)OC[C@H]2c4cc5c(cc4O[C@@H]32)OCO5)[C@H](O)[C@@H](O)[C@@H]1O | 4%[10 µM]
C/C(=C(\CCO)SS/C(CCO)=C(\C)N(C=O)Cc1cnc(C)nc1N)N(C=O)Cc1cnc(C)nc1N | 11µM*
CC(O)CC(=O)O (centres undefined) | 16µM*
COc1ccc2c(=O)n3nc(Nc4ccc5c(c4)CCC5)sc3nc2c1 | 2%
Cc1cc(NC(=O)CSc2ncc(C(=O)Nc3ccc(C)c(C)c3)c(=O)n2C)no1 | -18%
CC1OC(O[C@@H]2[C@H](O)[C@@H](OC3OC(CO)C(O)C(O)C3O)[C@H](OC(=O)[C@]34CCC(C)(C)C[C@H]3C3=CCC5[C@@]6(C)CC[C@H](O[C@@H]7O[C@H](C(=O)O)[C@@H](O)[C@H](O[C@@H]8OC[C@@H](O)[C@H](O)[C@H]8O)[C@H]7O[C@@H]7O[C@H](CO)[C@H](O)[C@H](O)[C@H]7O)[C@@](C)(C=O)C6CC[C@@]5(C)[C@]3(C)C[C@H]4O)O[C@@H]2C)C(O)C(O)C1OC1OCC(O)C(O)C1O (some centres undefined) | -14%[2.68 µM]
CCCC(=O)N1c2ccccc2-c2nnc(SC)nc2OC1c1sccc1C (centres undefined) | -11%
O=C(NCc1cccnc1)C1CCN(C2CCN(Cc3ccc4c(c3)CCO4)CC2)CC1 | i
CC[C@H](CC#N)OC(=O)N[C@@H](C)c1cccc(NC(=O)Nc2ccc(-c3cnco3)c(OC)c2)c1 | -11%
O=C(C1CCCN1C(=O)c1ccccc1Cl)N1CCC(c2nc3ccncc3[nH]2)CC1 (centres undefined) | i
COc1ccc(-c2cc(C(=O)N3CCOC(c4ccc(F)cc4)C3)[nH]n2)cc1 (centres undefined) | i
Cc1nn(-c2ccc(C(C)C)cc2)c(C)c1[C@@H]1C=C[C@@H](NC(=O)NC(C)C)C1 | 8%[39.2 µM]
NC(=O)c1cnc(-c2ccc(C3(N)CCC3)cc2)c(-c2ccccc2)c1 | 10%
Cc1ccc(S(=O)(=O)Nc2cnccc2C(=O)Nc2nc(-c3cccc(F)c3)cs2)cc1 | -4%
CS(=O)(=O)c1ccc(CN2CCC(C(O)c3ccccn3)CC2)cc1 (centres undefined) | 11µM*
CNC(=O)[C@H]1O[C@@H](n2cnc3c(NCc4ccc(N)c(I)c4)ncnc32)[C@H](O)[C@@H]1O | -9%[5.1 µM]
CC(C)c1ccc(NC(=O)CN2C(=O)CCc3cc(S(=O)(=O)N4CCOCC4)ccc32)cc1 | -9%
O=C(NCc1nc(-c2ncccn2)no1)C1CC2(CCNCC2)CN1 (centres undefined) | 1%
COc1ccc(NC(=O)N[C@H]2CO[C@H]3[C@@H]2OC[C@@H]3n2nnnc2-c2ccccc2)cc1 | -4%[39.2 µM]
SMILES | nsP2pro inh
COc1ccc(Cl)cc1C(=O)Nc1ccc(-c2nnc3n2CCCCC3)cc1 | -2%
O=C(O)/C(S)=C/c1c[nH]c2ccc(F)cc12 | 11µM*
CC1=C2CC3C(CCC3(C)O)C(C)(O)CC2OC1=O (centres undefined) | 55%
O=NCc1ccc([N+](=O)[O-])o1 | -23%
Cc1ccccc1CSc1ncc(Cl)c(C(=O)NCc2ccccc2)n1 | 67%
CC(=O)c1cccc(NC(=O)CN(c2cc(C)cc(C)c2)S(=O)(=O)c2c(C)noc2C)c1 | 1%
O=C(NC[C@H]1CN(c2ccc(N3CCOCC3=O)cc2)C(=O)O1)c1ccc(Cl)s1 | -24%
COc1cccc2c1OCC(C(=O)N1CCC(c3noc(C)n3)CC1)C2 (centres undefined) | i
Cc1cc(-c2ccc(N=Nc3ccc4c(S(=O)(=O)O)cc(S(=O)(=O)O)c(N)c4c3O)c(C)c2)ccc1N=Nc1ccc2c(S(=O)(=O)O)cc(S(=O)(=O)O)c(N)c2c1O | 12µM*
O=C(O)c1cc(O)c(O)c(O)c1 | 12µM*!
CCOC(=O)c1nn(-c2ccc(OC)cc2)c(=O)c2c(N)scc12 | 11µM*
COc1cc(Br)c(S(=O)(=O)Nc2ccc(Cl)c(O[C@@H]3CCN(C)C3)c2)cc1OC | 1%
COc1ccc(CCNC(=O)CCn2c(=O)c3ccccc3n(CC(=O)Nc3cc(Cl)ccc3C)c2=O)cc1OC | -11%
CCOC(=O)c1[nH]c2c(c1C)CCC(c1ccco1)C2 (centres undefined) | -2%
COC(=O)N1CCCCC12Cc1ccccc1NC2=O (centres undefined) | -4%[39.2 µM]
C=C1CC2OC(=O)C(COC)C2C(OC(=O)/C(C)=C\C)CC2(C)OC1=CC2=O (centres undefined) | -3%
OC[C@H]1O[C@@H](OCCc2ccc(O)cc2)[C@H](O)[C@@H](O)[C@@H]1O | 37%
Cc1[nH]cnc1CN1CCc2nc(C(=O)NCCOc3ccccc3)oc2CC1 | i
CCOc1ccc(NC(=O)Cn2cc(C(=O)c3ccc(CC)cc3)c(=O)c3cc4c(cc32)OCO4)cc1 | -16%
O=C1Nc2ccccc2CN(CC2CCCC2)C12CCNC2 (centres undefined) | 13µM*
COCCn1c(C)cnc1CCNS(=O)(=O)c1c(C)nn(C)c1C | 10µM*
CC(C)(C)c1ccc(C(O)CCCN2CCC(C(O)(c3ccccc3)c3ccccc3)CC2)cc1 (centres undefined) | -5%
Fc1ccc(CN2CCn3c(nnc3-c3ccncc3)C2)cc1 | -5%
O=C1CCN(C(=O)C2(c3ccccc3)CC2)CCCCCCN1 | -1%
